# Screening results deposited in PubChem by several laboratories.
# CYP2C19 activ: human CYP2C19 activators, primary screen, biochemical, luminescence; activation factor at 5 µM; 96,000 tested, under 10 active; Cytochrome P450 2C19 (Homo sapiens), P33261; AID 1025, 2008; recombinant CYP2C19, luciferin-H EGE luminescence; hits give high values; 0 = fully inhibited enzyme, 1 = untreated enzyme;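 active means activation factor of at least 2 at 5 µM in the primary screen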;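 further: 0 = wells with 2.5 mM tranylcypromine and 1 = vehicle-only wells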
# CYP2C9 inh: blockers of cytochrome P450 2C9 activity – biochemical, luminescence, ADME assay, primary screen. inhibition, % at 5 µM. actives 20% (n = 96,000). P11712. CYP2C9 Supersomes, luciferin-H conversion. AID 777, 2007;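 active means blocking of liver enzyme CYP2C9 beyond about 50% at 5 µM, limit read from the data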
# CYP2C9 activ: human CYP2C9 activators, primary screen, biochemical, luminescence; Cytochrome P450 2C9 (Homo sapiens), P11712; recombinant CYP2C9, luciferin-H conversion; hits give high values; factor 1 = untreated enzyme, 0 = blocked; activation factor at 5 µM; actives 1.4% (n = 96,000); AID 1024, 2008;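 active means activation factor of 2 or more for CYP2C9 at a 5 µM dose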;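 further: 0 = sulfaphenazole-blocked wells and 1 = vehicle-only wells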
# Cav32 inh: Cav3.2 calcium influx blockers – cell-based, Fluo-4 calcium fluorescence, FDSS, MLSMR library, primary screen; Voltage-dependent T-type calcium channel subunit alpha-1H (Homo sapiens), O95180; Cav3.2-expressing cells; hits give low values; B-score at 10 µM; actives 4% (n = 100,000);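 active means single-dose well whose peak fluorescence ratio is a statistical outlier from its plate by either plate-standardised score or position-corrected B-score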
# CYP2C19 inhib: blockers of cytochrome P450 2C19 activity – biochemical, luminescence, ADME assay, primary screen; P33261; CYP2C19 Supersomes, luciferin-H EGE luminescence, 30 min; inhibition, % at 5 µM; actives 21% (n = 96,000); AID 778, 2007;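 active means CYP2C19 inhibition above a set limit at 5 µM in the primary screen, cut at about 50% in these data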;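 further: plate controls were negative control wells for no effect and 2.5 mM tranylcypromine positive control for full effect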
# * marks the source's active call; other numbers are inactive results; · = no result given. This is a sample that favours compounds with a hit; in the whole collection about 27% have one here.
SMILES,CYP2C19 activ,CYP2C9 inh,CYP2C9 activ,Cav32 inh,CYP2C19 inhib
Cc1oc(-c2ccccc2F)nc1CN1CCC(C(=O)NC2CC2)CC1,1.1,-15,1.1,-0.51,-7
Cc1ccc(C(=O)c2nocc2C(=O)c2cccs2)cc1,0.4,69*,0.3,-0.81,62*
CCOc1cc(CNC2CCCC2)cc(Cl)c1OCc1ccccc1,0.2,17,0.8,-3.3,76*
CCN(CC)CCP(=O)(c1ccccc1)c1ccccc1,1.2,0,1,-4*,-15
CCOC(=O)c1sc(N)c(C(=O)OCC)c1COC(=O)C1CC(=O)N(Cc2ccco2)C1 (stereo unspecified),0.1,98*,0,0.96,91*
CCCCOC(=O)CCc1nc2ccccc2[nH]c1=O,0.3,31,0.7,0.54,73*
CCN(CC)C(=O)/C(=C\c1ccc2c(c1)OCO2)NC(=O)c1ccc(Br)cc1,0.8,40,0.6,·,20
CCCn1c2c(c(O)c(C(=O)Nc3ccc(OCC)cc3)c1=O)CCCC2,1,52*,0.5,·,-2
O=C(CSc1n[nH]c(-c2ccco2)n1)Nc1sc2c(c1C(=O)Nc1ccccc1)CCCC2,0.5,84*,0.2,·,48
CCCOC(=O)c1ccc(OCC(O)Cn2c(C)nc3ccccc32)cc1 (stereo unspecified),0.8,48,0.5,·,22
COc1ccc(OCC(O)CN(C2CCCCC2)C2CCCCC2)cc1 (stereo unspecified),1,13,0.9,-1.9,-4
CC(C)c1ccccc1-n1c(SCC(=O)N2CCN(c3ccccc3)CC2)nnc1-c1cccnc1,0.5,56*,0.4,-4.4*,55*
C1CCC(n2nnnc2CN2CCN(C3CCCC3)CC2)CC1,0.9,18,0.8,0.31,8
C=CCNC(=O)C1CC(=O)N(c2ccc(C)cc2)C1 (stereo unspecified),0.7,-2,1,0.18,33
O=C1CC(C(=O)N(c2ccc(F)cc2)C(C(=O)NC2CCCC2)c2ccccn2)CS1 (stereo unspecified),1.1,-12,1.1,0.24,-12
O=C(NC(C(=O)N/N=C/c1cccc2ccccc12)c1n[nH]c(=O)c2ccccc12)c1ccccc1 (stereo unspecified),0.7,56*,0.4,-1.8,33
CC1CCN(S(=O)(=O)c2ccc(NC(=O)Cn3nnc(-c4ccccc4F)n3)cc2)CC1,0.6,80*,0.2,-1.5,39
CCOC(=O)CSc1nnc([C@H](C)NC(=O)OC(C)(C)C)o1,0.9,-9,1.1,0.038,12
N#CC1=C(N)N(c2ccc(Oc3ccccc3)cc2)C(=O)C1,0.5,52*,0.5,-0.36,46
CCC(Sc1nnnn1-c1ccccc1)C(=O)NC(C)c1ccccc1 (stereo unspecified),0.3,44,0.6,-4.9*,74*
CCc1ccc(NC(=O)C2C3C=CC(C4CC34)C2C(=O)O)cc1 (stereo unspecified),·,·,·,0.09,·
O=C1CCC(C(=O)Nc2cccc3ccccc23)N1 (stereo unspecified),1,-11,1.1,·,3
O=C(Cc1coc(-c2ccc(F)cc2)n1)NCc1ccccc1,0.7,30,0.7,-3.5,30
Cc1nn(-c2ccccc2)c2c1C(c1ccc(F)cc1F)C(C#N)=C(N)O2 (stereo unspecified),0.3,82*,0.2,0.16,68*
COC(=O)CSc1cnc2ccccc2n1,1.1,-9,1.1,0.34,-8
COCCNC(=O)C(C#N)c1nc2ccccc2nc1N1CCCCCC1 (stereo unspecified),1,31,0.7,·,2
O=C1c2ccccc2C(Nc2cccnc2)N1Cc1ccc2c(c1)OCO2 (stereo unspecified),0.4,29,0.7,1.1,57*
COc1ccc2sc(NC(=O)CC(C)C)nc2c1,0.4,66*,0.3,-1.3,58*
COc1cccc(C(c2nnnn2Cc2ccc(F)cc2)N2CCC(C(N)=O)CC2)c1OC (stereo unspecified),0.8,11,0.9,1.2,21
CCOCCOCCC(C(=O)OCC)P(=O)(c1ccccc1)c1ccccc1 (stereo unspecified),1.1,-12,1.1,0.17,-7
